Chronic BCR inh = chronic active BCR signaling inhibition | 340,000 compounds, 0.05% hits | Potency, µM (top dose mostly 46.1 µM), without a hit: at the highest dose activity change, negative = inhibition, usual class: inhibitors | ABC-DLBCL IkBa-CBG/CBR reporter, luminescence ratio, 4 h | AID 493014; active = well fitted inhibition curve with a large enough effect in the signal ratio, with a control signal flat, not every such curve was filed as active; inconclusive = small, poorly fitted or top-dose-only effect, or effect the other way, or a change in a side signal; the % refers to the signal ratio;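 also: potency is read from the fitted curve at half-maximal effect; plate controls were basal doxycycline-induced cells for no effect and cells given 10 µM MG132 for full effect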
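Doxycycline induced both beetle luciferases in TMD8 lymphoma cells; IKK-driven degradation limits the IkappaBalpha-fused green signal, while red luminescence normalises for cell number and nonspecific effects. Compounds tested up to 46 uM, 4 hrs.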
D1 agonist = human D1 receptor agonism. 360,000 compounds, 1% hits. HEK293 T-REx D1 cells, calcium flux, agonist mode. AID 504660. activation, % at 2 µM; in the data active = activation above about 30%; also: 0% is about no effect
Target sequence (P21728 whole entry, looked up): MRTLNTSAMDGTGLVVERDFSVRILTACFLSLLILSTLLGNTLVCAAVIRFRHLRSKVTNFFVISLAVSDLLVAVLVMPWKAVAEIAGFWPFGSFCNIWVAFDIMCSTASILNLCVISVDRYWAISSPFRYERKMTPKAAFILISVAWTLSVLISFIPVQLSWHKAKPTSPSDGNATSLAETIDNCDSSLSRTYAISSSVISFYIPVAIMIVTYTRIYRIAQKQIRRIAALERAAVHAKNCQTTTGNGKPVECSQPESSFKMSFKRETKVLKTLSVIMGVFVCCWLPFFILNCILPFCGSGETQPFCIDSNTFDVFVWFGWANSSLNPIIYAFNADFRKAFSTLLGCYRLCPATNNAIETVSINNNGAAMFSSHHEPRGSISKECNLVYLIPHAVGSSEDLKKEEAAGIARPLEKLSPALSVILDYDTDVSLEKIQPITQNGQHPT
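Agonism was scored from calcium flux recorded over 180 s (1 read/s) after pintool compound addition, following a 10-cycle baseline. Cells were inducible force-coupled HEK293 TREx D1, plated overnight at 30 C and loaded with no-wash calcium dye.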
D3 ag = D3 dopamine receptor (human) agonism. P35462. D3R DiscoveRx beta-arrestin cells, luminescence, 90 min. max activation, %. 410,000 compounds, 0.58% hits; in the data active = max activation above about 30%; also: 0% is about no effect
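Agonist mode: compounds and dopamine controls were applied to plated cells for 90 min at 37 degrees C after an overnight attachment at 1500 cells/well. Luminescent read-out followed 30 - 60 minutes at room temperature with DiscoveRx detection reagent.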
D1 antagonist = antagonists of human D1 dopamine receptor | AID 504652 | activity change, negative = inhibition, % at 10 µM | 360,000 compounds, 3.2% hits | HEK293 TREx D1 cells, calcium flux, dopamine EC80; active compounds read low; in the data active = activity change below about -30%; also: % is scaled to controls: 0 for no effect and ±100 for the full control effect
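After overnight tetracycline induction at 30 C, force-coupled D1 HEK293 cells took up a no-wash calcium dye at room temperature. Compounds were added and monitored 180 s, and the response to EC80 dopamine was then recorded.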
D1 PAM = human D1 dopamine receptor positive modulation. P21728. HEK293 TREx D1 cells, calcium flux, dopamine EC20 potentiation. potentiation, % at 10 µM. 360,000 compounds, 0.036% hits. AID 504651; in the data active = potentiation above about 30%; also: 0% is about no effect
D3 antag = antagonists of human D3 dopamine receptor; D3R cells, DiscoveRx beta-arrestin luminescence, antagonist mode; active compounds read low; max response, negative = inhibition, %; 360,000 compounds, 2.5% hits; AID 652054; in the data active = max response below about -50%; inconclusive = no clear call, values can overlap the other calls; also: % is scaled to controls: 0 for no effect and ±100 for the full control effect
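Cells plated overnight at 1500 cells/well, then exposed to library compounds with dopamine controls for 90 minutes at 37 degrees C. DiscoveRx reagent added for 30–60 minutes at room temperature; luminescence read, quantitative HTS format.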
An asterisk follows results filed as active; ? = inconclusive; . = no result shown; ! = repeats disagree. Shown are actives, neighbours in structure and some others; about 6% of the full set was active somewhere.

SMILES	Chronic BCR inh	D1 agonist	D3 ag	D1 antagonist	D1 PAM	D3 antag
CC1(c2ccccc2)NC(=O)N(CC(=O)Nc2ccc3c(c2)OCO3)C1=O (configuration not stated)	?	3	-2	6	-3	0
COc1cccc(CNC(=O)C(C)n2c(=O)cc(-c3ccccc3)c3c(C)nn(C)c32)c1 (configuration not stated)	.	1	-12	-2	-5	.
COc1cc(CNC2CCCC2)cc(Cl)c1OCc1ccccc1F	?	157*	-5	-58*	13	-7
O=C(CN1CCCCC1)N1c2ccccc2CCc2ccccc21	-1%	2	-10	1	-4	-21
CCOc1ccccc1CNC(=O)CCn1ccc2cc(S(=O)(=O)N3CCCCC3)ccc21	?	48*!	1	9	3	6
COc1cccc(/C=N/Nc2snc(SC)c2C#N)c1O	?	37*	4	-41*	-1	?
CN(C)c1ccc(C(=O)/C=C/c2ccccc2)cc1	?	2	-4	-6	-4	6
Cc1ccc(Cn2ccsc2=NC(=O)COC(=O)c2ccc(O)cc2O)cc1	?	11	2	-23	2	8
CCOC(=O)Nc1ccc2nc(Sc3ccc(Cl)cc3)sc2c1	?	7	1	-34*	-6	31
CC(C)c1cccc(-c2csc(C(C)(O)c3ccccc3)n2)c1 (configuration not stated)	.	.	-15	.	.	-57*
CCc1ccc(CN(Cc2cn[nH]c2-c2ccc(OC)cc2)C(=O)Nc2ccc(Br)cc2)cc1	.	7	17	4	-2	.
COc1cccc2sc(Nc3nnc(-c4cccs4)o3)nc12	?	2	4	-46*	-4	-5
CCOc1ccc(CCNCc2c(C(=O)O)n(Cc3ccc(C)cc3)c3cc(OC)ccc23)cc1	.	-1	1	4	-4	.
OC(COC(c1ccc(Cl)cc1)c1ccc(Cl)cc1)CN1CCc2ccccc2C1 (configuration not stated)	?	6	-13	9	6	-56*
CCOc1nc(Nc2ccc([N+](=O)[O-])cc2)nc(NC(C)(C)C)n1	21%	1	9	-4	-9	-17
O=C(Nc1ccccn1)NC1CCS(=O)(=O)C1 (configuration not stated)	-2%	1	1	-34*	-3	-22
O=C(CN1CCN(Cc2ccc(Cl)cc2)CC1)N1CCc2ccccc21	3%	0	-18	10	-2	?
CCC(C)c1ccccc1NC(=O)c1[nH]c(C)c(C(C)=O)c1C (configuration not stated)	-3%	5	0	6	0	-15
Fc1ccc(F)c(CN2CCN(c3ncccn3)CC2)c1	0%	0	31*	-7	-4	12
CC(C)N1CC=C2C(C#N)=C(N)C(C#N)(C#N)C(c3ccccc3)C2C1 (configuration not stated)	14%	19	0	-9	-4	-77*
CCc1ccc(NC(=S)NCc2ccccc2)cc1	0%	6	5	-38*	-7	12
NC(=O)CC(NC(=O)Cc1ccc(Br)cc1)c1ccc(NCC2CC2)c([N+](=O)[O-])c1 (configuration not stated)	-1%	8	-5	-2	0	?
Nc1c(-c2nc(-c3cccs3)no2)nnn1-c1ccc(Cl)cc1	.	1	6	-3	-6	.
COc1ccc2c(c1)c1c(c(=O)n(-c3ccc(C)cc3)c(=O)n1CC(=O)c1ccc(Cl)cc1)n2C	.	2	7	10	-3	.
CCOC(=O)c1nnn(-c2nonc2N)c1COc1ccccc1	-3%	1	-1	-8	-8	-58*
SMILES	Chronic BCR inh	D1 agonist	D3 ag	D1 antagonist	D1 PAM	D3 antag
O=C(Cc1cccc(C(F)(F)F)c1)NCC(=O)Nc1cc(Cl)ccc1Cl	?	3	-5	7	32*	1
CCN(CC)S(=O)(=O)c1ccc2c(c1)nc(CN(C)C(=O)Nc1ccc(C)c(F)c1)n2C	.	1	-30	-68*	-1	.
CCc1ccccc1Nc1cc(C(=O)NCCCN(C)C2CCCCC2)c2ccccc2n1	.	35*	-15	-23	2	.
CCSc1nnc(NC(=O)c2nc(S(=O)(=O)Cc3ccc(F)cc3)ncc2Cl)s1	?	1	-18	-1	9	-68*
CC1(C)OC(=O)C2=C(C[C@@H](C3CC3)O[C@@H]2C2CC2)O1	.	.	5	.	.	16
Cn1c(-c2cccc(Br)c2)cnc1NCc1cccnc1	7%	2	-11	-9	-10	-60*
OC(COC1CCCCC1)CN1CCN(c2ccccc2)CC1 (configuration not stated)	8%	4	4	-8	-1	-61*
C[C@H](CO)N1C[C@H](C)[C@@H](CN(C)Cc2ccncc2)Oc2ncc(Br)cc2C1=O	.	.	-17	.	.	-114*
Cn1c(N=Nc2ccccc2)nc2ccccc21	?	6	-5	0	-1	-7
O=C(O)c1ccc(/C=C(\c2nc3ccccc3[nH]2)c2nc3ccccc3s2)cc1	?	0	-3	-22	4	-3
CC(=O)Nc1nc(-c2ccc3c(c2)CC(C)N3C(=O)C2CC2)c(C)s1 (configuration not stated)	0%	3	7	2	0	15
CCCCNC(=O)CCn1c(=O)c2ccccc2n(Cc2ccccc2C#N)c1=O	.	-3	1	14	0	.
C=CCn1c(SCC(=O)Nc2cc(C)on2)nc2sc(CC)cc2c1=O	-5%	-3	7	-42*	-3	-14
CCn1c2ccccc2c2cc(CNCCCN3CCOCC3)ccc21	-11%	5	-8	-8	-4	-100*
COC(=O)c1cccc(CN2C(=O)SC(Nc3ccc(Br)cc3)C2=O)c1 (configuration not stated)	.	-1	-9	-12	-2	.
Cc1cccc2c1-c1sc(C(=O)NCCCN3CCC(C)CC3)cc1CO2	?	19	-15	-13	-22	-95*
CCn1c(=O)n(CC)c2cc(N3CCCC3)c(NC(=O)Nc3cc(C)cc(C)c3)cc21	.	40*	9	-6	0	.
O=C(CCCCCNC(=O)N1CCn2c1nc1ccccc12)N[C@@H](C(=O)O)c1ccccc1	5%	0	4	9	2	-7
CC1(C(=O)NCc2ccc3c(c2)OCO3)CCN1Cc1csc2ccccc12 (configuration not stated)	.	.	3	.	.	25
O=C(c1cc(COc2cccc(C(F)(F)F)c2)on1)N1CCC(c2ccncc2)CC1	?	0	18	12	-4	8
Cc1csc(NC(=O)CSc2ncnc3c2cnn3-c2ccccc2Cl)n1	?	7	3	-31*	-13	-16
COc1ccc(CNC(=O)Cn2nc(C(F)(F)F)c(Br)c2C)cc1	1%	2	2	-19	3	27
